CRFR2-BP ag: agonists of CRF-BP/CRF-R2 complex, primary screen, cell-based, HEK293, calcium dye fluorescence, uHTS | CRF-binding protein / CRF receptor 2 complex (human) | calcium dye fluorescence (FLIPR); percent of saturating CRF peptide response | activation, % at 13.2 µM | 350,000 tested, 0.46% active | AID 588473, 2011;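 active = activation of at least 50%, plus an integration ratio under a set limit after plate pattern correction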;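 note: plate controls were neutral control wells without compound for no effect and CRF at EC100 for full effect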
IDE cell inh: human IDE inhibitors in live cells, primary screen, fluorescence polarization, HEK cells, FAbetaB substrate; inhibition, % at 5.59 µM; 320,000 tested, 0.41% active; Insulin-degrading enzyme (Homo sapiens), P14735; AID 434962, 2010; FAbetaB cleavage;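 active = percent inhibition above the average of all tested compounds plus 3 SD, set per screening campaign, cut at about 16% in these data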;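 note: IDE supplied by intact live HEK cells; FP after avidin binding of uncleaved biotin substrate so inhibition keeps polarization high; 0% = DMSO wells and 100% = 60 µM reference IDE inhibitor Ii1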
Target sequence (P14735 whole entry, looked up): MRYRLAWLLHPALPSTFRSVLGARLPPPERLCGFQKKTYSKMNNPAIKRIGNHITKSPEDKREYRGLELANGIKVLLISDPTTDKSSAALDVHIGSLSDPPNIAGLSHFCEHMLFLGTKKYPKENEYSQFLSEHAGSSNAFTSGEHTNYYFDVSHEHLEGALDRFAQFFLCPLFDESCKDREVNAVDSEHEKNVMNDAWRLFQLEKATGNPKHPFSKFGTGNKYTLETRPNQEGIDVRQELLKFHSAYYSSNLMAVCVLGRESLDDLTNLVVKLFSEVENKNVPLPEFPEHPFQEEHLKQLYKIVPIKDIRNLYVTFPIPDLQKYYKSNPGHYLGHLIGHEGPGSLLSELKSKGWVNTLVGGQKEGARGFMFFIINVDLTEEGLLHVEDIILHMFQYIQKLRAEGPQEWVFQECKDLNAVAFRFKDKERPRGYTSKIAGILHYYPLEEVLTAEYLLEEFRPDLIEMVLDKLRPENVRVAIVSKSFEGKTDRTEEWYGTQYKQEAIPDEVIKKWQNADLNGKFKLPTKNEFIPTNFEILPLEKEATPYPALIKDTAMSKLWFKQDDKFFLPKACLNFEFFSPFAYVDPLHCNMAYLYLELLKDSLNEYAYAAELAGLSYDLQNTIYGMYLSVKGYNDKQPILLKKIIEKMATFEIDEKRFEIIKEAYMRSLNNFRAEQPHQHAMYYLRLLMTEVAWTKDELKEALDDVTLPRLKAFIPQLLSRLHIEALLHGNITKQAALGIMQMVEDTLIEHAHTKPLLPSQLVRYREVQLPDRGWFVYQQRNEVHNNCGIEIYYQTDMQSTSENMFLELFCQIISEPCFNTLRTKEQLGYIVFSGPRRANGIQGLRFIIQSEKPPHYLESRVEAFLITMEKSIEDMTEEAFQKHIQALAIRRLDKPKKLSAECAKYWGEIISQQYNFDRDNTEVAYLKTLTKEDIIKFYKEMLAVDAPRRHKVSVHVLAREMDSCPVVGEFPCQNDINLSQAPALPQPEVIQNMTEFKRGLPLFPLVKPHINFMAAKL
CRFR2-BP antag: antagonists of CRF-BP/CRF-R2 complex, primary screen, cell-based, HEK293, calcium dye fluorescence, uHTS; CRF-induced calcium fluorescence; inhibition, % at 11.8 µM; 350,000 tested, 0.59% active;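 active = inhibition of the ligand-induced calcium signal above about 50% at the single tested concentration, limit read from the data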
Cardiac RTF inh: cardiac RTF calcium sensitivity inhibitors, primary screen, biochemical, IANBD-TnC fluorescence, EC70 calcium | inhibition, % at 7.15 µM | AID 493244, 2011 | 340,000 tested, 0.12% active | IANBD-labeled cardiac RTF, Ca2+ fluorescence | Troponin I, cardiac muscle (Homo sapiens) + Troponin T, cardiac muscle (Homo sapiens) + …;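 active = inhibition above the mean inhibition of all tested compounds plus 3 SD, cut at about 17% in these data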;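 note: assay run at fixed EC70 calcium of 1.6 mM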
IDE act: human IDE activators in live cells, primary screen, fluorescence polarization, HEK cells, FAbeta-B substrate | activation, % at 5.96 µM | 340,000 tested, 0.073% active | AID 493087, 2011 | Insulin-degrading enzyme (Homo sapiens), P14735 | FAbeta-B cleavage; 0% vehicle, 100% cell-free pure enzyme wells;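 active = activation above the mean of all tested compounds plus 3 SD, set per screening campaign, cut at about 17% in these data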
RTF Ca sens act: cardiac RTF calcium sensitivity activators, primary screen, biochemical, IANBD-TnC fluorescence, EC20 calcium; Troponin I, cardiac muscle (Homo sapiens) + Troponin T, cardiac muscle (Homo sapiens) + …; IANBD-labeled TnC RTF fluorescence at EC20 calcium; 0% EC20 calcium, 100% full calcium; activation, % at 7.2 µM; 340,000 tested, 0.24% active;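 active = activation above the mean over all tested compounds plus 3 SD, cut at about 30% in these data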;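 note: rise in fluorescence read as greater calcium sensitivity of cardiac thin filaments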
Starred values were filed as active, the others as inactive; . = no result given; ! = a repeat was not active. Only some compounds are listed: those with a hit (about 1.5% of all), similar ones and a draw of the others.

SMILES	CRFR2-BP ag	IDE cell inh	CRFR2-BP antag	Cardiac RTF inh	IDE act	RTF Ca sens act
CCc1ccc(C(O)(CNCc2ccccc2)c2ccccc2)cc1 (centres undefined)	4	.	-14	-2	3	-6
CC(C)(C)N=Cc1c(O)ccc2oc3c(c12)CCCC3	51*	-1	-27	-9	0	-3
COc1ccc(CNC(=O)Cn2c(=O)n(CC(=O)N3CCCCC3)c(=O)c3sccc32)cc1	-1	4	4	-2	2	-4
NC(N)=N/N=C/c1ccc(Cl)c(Cl)c1	0	0	-15	.	.	.
Cc1ccc2nc(SCC(=O)N3CCN(c4ccccc4)CC3)[nH]c2c1	-1	1	0	-16	8	2
COc1ccc(NC(=O)C(=O)NCC(c2ccco2)N2CCc3ccccc3C2)cc1OC (centres undefined)	-1	-3	1	-17	0	-14
CSCC[C@H](NC(=O)N1CCn2c1nc1ccccc12)C(=O)NCc1ccc(C)cc1	0	-5	-63	-7	6	-2
Clc1ccc(-c2csc(N3CCOCC3)n2)cc1	-7	.	77*	0	-4	-2
CS(=O)(=O)Oc1ccc2c(c1)O/C(=C\c1cccc([N+](=O)[O-])c1)C2=O	-2	.	-1	-4	5	-3
COc1[nH]c(/N=C/c2ccccc2)c(C#N)c1C#N	22	-5	-4	-175	4	106*
NCCNC(=O)c1c(O)c2cccc3c2n(c1=O)CCC3	0	.	-3	8	-3	-1
CCOc1cc(/C=C/c2cccc[n+]2C)ccc1O	59*	-1	-52	4	2	3
CCOC(=O)C1=C(C)NC(SCC(=O)OC)=C(C#N)C1c1ccc(C(=O)OC)cc1 (centres undefined)	-1	4	55*!	-7	-1	2
COc1ccc(CN2CC(=O)N(c3cccc(Cl)c3)C2=S)cc1OC	1	-1	90*	2	2	-1
Clc1ccc(-c2nnc3sc(-c4ccc(Br)o4)nn23)cc1	53*	-5	-115	-16	17	2
CC(=O)N(Cc1ccco1)c1nc(C(=O)Nc2ccc(Cl)cc2)c(C)s1	3	8	65*	-3	-4	1
O=C(c1cccs1)N1C[C@H](O)[C@@H](n2cc(C3CC3)nn2)C[C@@H]1c1ccccc1	-1	.	-16	.	.	.
O=C(Nc1cc(C(F)(F)F)ccc1Cl)C(Sc1cccc[n+]1[O-])c1ccccc1 (centres undefined)	160*	0	-262	-2	6	-5
CCc1ccc(NC(=O)C(CC)c2ccccc2)cc1 (centres undefined)	60*	0	-65	-8	-4	2
O=C1CC(=O)NC(SCC(=O)Nc2ccccc2[N+](=O)[O-])=N1	-1	-1	-1	4	1	2
O=C(NCc1ccccc1)c1ccc2c(=O)[nH]c3c(C(=O)NCC4CCCO4)sc(=S)n3c2c1 (centres undefined)	-4	7	27	5	2	0
Cc1sc(NC(=O)c2sc3nc4c(C)cccc4cc3c2N)c(C#N)c1C	88*	5	-164	-10	-13	2
O=C(CCC(=O)N1CCN(c2ccccc2)CC1)Nc1nnc(C2CCCCC2)s1	-3	6	-15	-1	3	5
COc1ccc([C@H]2CC(=O)C=C(c3ccc(F)cc3OCc3ccccc3)C2)cc1OC	7	5	-22	4	4	-7
CC(=O)N1CCN(c2ccc(NC(=O)c3ccccc3Cl)cc2)CC1	0	6	8	1	2	-4
CCCc1cc(=O)oc2cc(OCC(=O)NCCCn3ccnc3)c(Cl)cc12	-2	2	-14	-10	6	5
CCCCCCn1c(=O)n2n(c1=O)[C@@H]1CN(S(=O)(=O)c3ccc(C)cc3)C[C@]1(O)[C@@H](OC(=O)NCC1CCCCC1)C2	2	.	-3	.	.	.
